# Compound activity from PubChem BioAssay.
# CYP2C9 inhib: human CYP2C9 inhibition. P11712. inhibition, % at 5 µM. CYP2C9 Supersomes, luciferin-H conversion, luminescence. 96,000 compounds, 20% hits. AID 777;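 active = blocking of liver enzyme CYP2C9 beyond about 50% at 5 µM, limit read from the data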
# Target sequence (P11712 whole entry, looked up): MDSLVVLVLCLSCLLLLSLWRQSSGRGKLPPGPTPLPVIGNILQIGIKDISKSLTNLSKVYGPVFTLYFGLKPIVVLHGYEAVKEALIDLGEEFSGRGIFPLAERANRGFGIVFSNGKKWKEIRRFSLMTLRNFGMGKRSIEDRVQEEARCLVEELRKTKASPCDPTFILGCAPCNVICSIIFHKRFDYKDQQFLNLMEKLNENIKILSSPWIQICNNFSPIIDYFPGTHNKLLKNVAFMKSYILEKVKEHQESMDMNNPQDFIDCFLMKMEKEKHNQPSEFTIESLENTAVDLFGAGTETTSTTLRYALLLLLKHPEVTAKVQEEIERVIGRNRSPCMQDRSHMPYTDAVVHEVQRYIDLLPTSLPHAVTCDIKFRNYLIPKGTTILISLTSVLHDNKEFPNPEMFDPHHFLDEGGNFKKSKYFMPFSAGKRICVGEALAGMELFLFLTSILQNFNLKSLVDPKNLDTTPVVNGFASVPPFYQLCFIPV
# Pyk2 oligo antag: Pyk2 (human) oligomerization antagonism. Q14289. Q293 cells, Pyk2 FERM NanoBiT luminescence; active compounds read low. z-score (the deposit names both 25 µM and 10 µM). 99,000 compounds, 0.83% hits. AID 1347419;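 active = Z-score of -3 or lower, scaled per plate to the spread of control and sample wells; inactive = z-score above -3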;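 also: negative z-score means lost luminescence so less FERM oligomerization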
# CYP2C19 activ: increases human CYP2C19 enzyme activity. P33261. recombinant CYP2C19, luciferin-H EGE luminescence; active compounds read high; 0 = fully inhibited enzyme, 1 = untreated enzyme. AID 1025. activation factor at 5 µM. 96,000 tested, under 10 active;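 active = activation factor of at least 2 at 5 µM in the primary screen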;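 also: 0 = wells with 2.5 mM tranylcypromine and 1 = vehicle-only wells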
# CYP2C9 act: increases human cytochrome P450 2C9 activity. AID 1024. recombinant CYP2C9, luciferin-H conversion, luminescence; active compounds read high; factor 1 = untreated enzyme, 0 = blocked. 96,000 compounds, 1.4% hits. activation factor at 5 µM. P11712;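 active = activation factor of 2 or more for CYP2C9 at a 5 µM dose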;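 also: 0 = sulfaphenazole-blocked wells and 1 = vehicle-only wells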
# CYP2C19 inh: inhibitors of human CYP2C19. CYP2C19 Supersomes, luciferin-H EGE luminescence, 30 min. inhibition, % at 5 µM. 96,000 compounds, 21% hits. AID 778;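 active = CYP2C19 inhibition above a set limit at 5 µM in the primary screen, cut at about 50% in these data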;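 also: plate controls were negative control wells for no effect and 2.5 mM tranylcypromine positive control for full effect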
# * marks the source's active call; other numbers are inactive results; nt = no result shown. This is a sample that favours compounds with a hit; in the whole collection about 28% have one here.
SMILES,CYP2C9 inhib,Pyk2 oligo antag,CYP2C19 activ,CYP2C9 act,CYP2C19 inh
COc1ccc(NC(=O)c2ccc(CN3CCN(c4ccccc4)CC3)cc2)cc1OC,17,0.85,0.9,0.8,7
CCc1ccc(S(=O)(=O)NCCc2csc(-c3ccccc3)n2)s1,74*,-0.31,0.1,0.3,93*
Cc1nc2nc(-c3cccnc3)[nH]n2c(=O)c1C,31,-0.64,0.7,0.7,27
Cc1ccc(NC(=O)CSc2nc(NS(=O)(=O)c3ccc(C)cc3)cc(=O)[nH]2)cc1,65*,0.12,0.7,0.4,28
O=C1c2ccccc2NC(c2ccco2)N1O (stereo not drawn),8,-0.92,1,0.9,3
Cc1ccc2nc(N3C(=O)C(O)=C(C(=O)c4ccco4)C3c3cccs3)sc2c1 (stereo not drawn),96*,0.08,0.9,0,9
COc1ccc(S(=O)(=O)N(C)CC(=O)NCc2cccnc2)cc1C,-84,0.68,0.2,1.8,80*
Cc1c(O)ccc(-c2[nH]ncc2-c2nc3ccccc3s2)c1O,69*,-1.2,0.1,0.3,87*
COc1ccccc1NC(=O)CSc1nnnn1-c1ccc2c(c1)OCO2,-23,-1.3,0.5,1.2,45
c1ccc(-n2c(-c3ccco3)nnc2-c2ccco2)cc1,16,0.24,1.1,0.8,-15
CCCCOc1ccccc1NC(=O)CC1Nc2ccccc2NC1=O (stereo not drawn),64*,-1.4,0.7,0.4,26
O=C(NCc1ccc2c(c1)OCO2)c1cnc2ccccn2c1=O,-39,1.6,0.3,1.4,66*
CC(C)CCSc1nc(N)c(C#N)cc1C#N,24,-1.2,0.9,0.8,14
CCOC(=O)/C=c1\s/c(=C\c2c(OCC)ccc3ccccc23)c(=O)n1CC(=O)NCC1CCCO1 (stereo not drawn),70*,-1.9,0.1,0.3,93*
CNCC/C=C1/c2ccccc2CSc2ccccc21,nt,-0.13,nt,nt,nt
CCOC(=O)Nc1cccc(OCC(=O)Nc2ccccc2OCC)c1,-33,-1.9,0.1,1.3,88*
CN(C)C(C(=O)NC1CCCCC1)c1ccc(Cl)cc1 (stereo not drawn),29,-0.19,0.4,0.7,56*
COc1ccc(OC)c(-c2cc(C(=O)NCCN3CCOCC3)no2)c1,-88,0.07,1.1,1.9,-10
COc1ccc(OC)c(NS(=O)(=O)c2ccc(Cl)s2)c1,nt,-0.47,nt,nt,nt
COC(=O)COn1c(SCC(=O)OC)nc2ccccc2c1=O,28,0.46,0.7,0.7,32
CC1(C)CC(=O)c2cn3nc(C(F)(F)F)nc3nc2C1,15,0.63,0.4,0.8,56*
O=C(O)C1CCC(N2C(=O)C3CCCCC3C2=O)CC1 (stereo not drawn),-9,0.59,0.9,1.1,7
CCc1ccc(C2CC(c3ccco3)=NN2S(C)(=O)=O)cc1 (stereo not drawn),40,-0.49,0.4,0.6,62*
Cc1nc(SCC(=O)N2CCN(c3ccccc3)CC2)c2oc3ccccc3c2n1,56*,0.42,0.6,0.4,45
O=C(Cn1cnc2ccccc21)N/N=C/c1ccccn1,29,0.78,1,0.7,3
SMILES,CYP2C9 inhib,Pyk2 oligo antag,CYP2C19 activ,CYP2C9 act,CYP2C19 inh
Cn1cc(C(=O)c2ccc(F)cc2)cc1-c1nc2ccccc2n1C,37,-0.76,0.8,0.6,25
COc1cccc(-c2nnn(CC(=O)NC3CCCC3)n2)c1OC,-5,1.2,0.6,1.1,39
O=C(CSc1nnc(-c2ccc(O)cc2)n1Cc1ccco1)c1ccccc1,50*,-1,0.6,0.5,38
O=C(NCCN1C(=O)C2C3C=CC(C3)C2C1=O)Nc1ccccc1O (stereo not drawn),17,nt,0.2,0.8,77*
Cc1ccc(-c2cc(C(=O)Nc3cnn(C(C)C)c3)no2)cc1,21,-0.82,1,0.8,-4
Cc1cc(C)cc(-n2c(C)cc(/C=N/NC(=O)c3cccc([N+](=O)[O-])c3C)c2C)c1,53*,-0.8,0.8,0.5,22
COC(=O)c1ccccc1NC(=O)N1CCN(S(=O)(=O)c2ccc(Cl)cc2)CC1,-10,-0.8,0.8,1.1,18
O=S(=O)(Cc1ccccc1)c1cnc2ccccc2n1,-149,-0.41,0.1,2.5*,89*
CCC(=O)N(Cc1cc2cc(OC)ccc2[nH]c1=O)c1ccc(C)cc1C,55*,-0.83,0.7,0.5,33
COC(=O)CN1C(=O)C2(C(C#N)=C(N)Oc3ccccc32)C2=C1CC(C)(C)CC2=O (stereo not drawn),26,0.21,1.1,0.7,-6
